Results: the supplement of paper PMC12532568
Counter-ions that a name gives are not always drawn.

tested on: Danio rerio larvae Tg(actc1b:ZsGreen-LC3), 3 dpf; test: LC3 puncta relative area vs vehicle, with NH4Cl (autophagic flux) (log2 fold change); higher = more autophagy; details: 10 µM; treatment time 16 h; NH4Cl: + 100 mM, 4 h
Method: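 Transgenic Tg(actc1b:ZsGreen-map1lc3) zebrafish larvae (2 dpf) were treated for 16 h with Tocris library compounds at 10 µM (n = 12 larvae per compound). Skeletal-muscle LC3 puncta area relative to body area was measured by high-content confocal imaging before and after 4 h of 100 mM NH4Cl (autophagic flux), normalised to vehicle (DMSO), and reported as log2 fold change.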

Compared with N=C(N)S/C=C\C(=O)O [ZAPA sulfate], N[C@@H](CSS(=O)(=O)O)C(=O)O [S-Sulfo-L-cysteine sodium salt] is higher in “LC3 puncta (log2)” value: 0.0813 for the first, 0.324 for the second.

COc1cc(N)c(Cl)cc1C(=O)OCCCN1CCCCC1 and O=C(OCCN1CCCCC1)c1c[nH]c2ccccc12 are within 0.2 log units of each other in “LC3 puncta (log2)” value: 0.449 for the first, 0.6 for the second.

First: N[C@H](C(=O)O)c1cc(O)cc(O)c1
Second: O=C(O)c1cc(O)c2ccc(Cl)cc2n1 [7-Chlorokynurenic acid]
The “LC3 puncta (log2)” value of the first is higher: 0.736 for the first, 0.316 for the second.

CC(CCCCC(=O)Nc1ccc(C(F)(F)F)cc1)NCCc1cnc[nH]1 (stereo not given) [HTMT dimaleate] and CC(CCc1ccc(O)cc1)NCCc1ccc(O)c(O)c1 (stereo not given) [Dobutamine hydrochloride] are within 0.2 log units of each other in “LC3 puncta (log2)” value: 0.469 for the first, 0.472 for the second.

Going from CC(C)(C)NC[C@H](O)COc1nsnc1N1CCOCC1 [(S)-Timolol maleate] to CC(C)NC[C@H](O)COc1cccc2ccccc12 [(S)-(-)-Propranolol hydrochloride], the “LC3 puncta (log2)” value rises from 0.785 to 1.09.

Going from COc1cc2c(CCNC(C)=O)c[nH]c2cc1Cl [6-Chloromelatonin] to COc1ccc2[nH]c(I)c(CCNC(C)=O)c2c1 [2-Iodomelatonin], the “LC3 puncta (log2)” value rises from 0.198 to 0.706.

O=C1c2ccccc2CCC1CNCCc1ccc(O)cc1 (stereo not given) [HEAT hydrochloride] and CC(C(O)c1ccc(O)cc1)N1CCC(Cc2ccccc2)CC1 (stereo not given) [Ifenprodil hemitartrate] are within 0.2 log units of each other in “LC3 puncta (log2)” value: 0.616 for the first, 0.445 for the second.

CN(C)CCCSC(=N)N [Dimaprit dihydrochloride] and N=C(N)SCCc1c[nH]cn1 [Imetit dihydrobromide] are within 0.2 log units of each other in “LC3 puncta (log2)” value: 0.561 for the first, 0.713 for the second.

O=C1CN(/N=C/c2ccc(-c3ccc([N+](=O)[O-])cc3)o2)C(=O)N1 [Dantrolene, sodium salt] and CCOC(=O)C1=C(C)NC(C)=C(C(=O)OC)C1c1cccc([N+](=O)[O-])c1 (stereo not given) [Nitrendipine] are within 0.2 log units of each other in “LC3 puncta (log2)” value: 0.404 for the first, 0.513 for the second.

First: O=C(O)C1=CCNCC1 [Isoguvacine hydrochloride]
Second: CCOC(=O)C1=C[C@]2(CC)CCCN3CCc4c(n1c1ccccc41)[C@@H]32 [Vinpocetine]
The “LC3 puncta (log2)” value of the first is lower: 0.468 for the first, 1 for the second.

O=[N+]([O-])c1cc2nc(O)c(O)nc2cc1[N+](=O)[O-] and c1ccc2nc(C3=NCCN3)cnc2c1 [BU 239 hydrochloride] are within 0.2 log units of each other in “LC3 puncta (log2)” value: 0.11 for the first, 0.0532 for the second.

Compared with CC(=O)N[C@@H](CC(=O)N[C@@H](CCC(=O)O)C(=O)O)C(=O)O [Spaglumic acid], CCCC[C@@H](C=O)NC(=O)[C@H](CC(C)C)NC(=O)OCc1ccccc1 [Calpeptin] is higher in “LC3 puncta (log2)” value: 0.103 for the first, 1.29 for the second.

CC(C)[C@H]1CC[C@H](C(=O)N[C@H](Cc2ccccc2)C(=O)O)CC1 [Nateglinide] and CC(C)CC(NC(=O)OCC1c2ccccc2-c2ccccc21)C(=O)O (stereo not given) are within 0.2 log units of each other in “LC3 puncta (log2)” value: 0.54 for the first, 0.569 for the second.

First: CCC1(c2ccccc2)C(=O)NCNC1=O [Primidone]
Second: CNC(=O)c1cc2c(cn1)[nH]c1ccccc12
The “LC3 puncta (log2)” value of the first is higher: 0.792 for the first, 0.446 for the second.

Compared with O=C(NCCCN1CCCCCC1)C(c1ccccc1)C1CCCCC1 (stereo not given), c1ccc(N2CCN(CCCOc3ccc4c(c3)OCO4)CC2)cc1 [BP 554 maleate] is higher in “LC3 puncta (log2)” value: -0.114 for the first, 0.422 for the second.

Compared with NC(N)=Nc1ccc(Cl)cc1 [4-Chlorophenylguanidine hydrochloride], CC(C)NC[C@@H](O)COc1cccc2ccccc12 [(R)-(+)-Propranolol hydrochloride] is lower in “LC3 puncta (log2)” value: 0.148 for the first, -0.318 for the second.

Going from COc1ccc(CCN(C)CCc2ccc(OC)c(OC)c2)cc1OC [YS-035 hydrochloride] to COc1ccc2[nH]c(-c3ccccc3)c(CCNC(C)=O)c2c1 [2-Phenylmelatonin], the “LC3 puncta (log2)” value rises from 0.374 to 0.594.

Compared with CC[C@@H]1C(=O)OC[C@@H]1Cc1cncn1C [Pilocarpine hydrochloride], CN1CCC(=C2c3ccccc3CC(=O)c3sccc32)CC1 [Ketotifen fumarate] is higher in “LC3 puncta (log2)” value: 0.652 for the first, 0.874 for the second.

Going from C/N=C(/NC#N)NCCSCc1csc(NC(=N)N)n1 [Tiotidine] to CC(=O)N[C@@H](Cc1c[nH]c2ccccc12)C(=O)OCc1cc(C(F)(F)F)cc(C(F)(F)F)c1, the “LC3 puncta (log2)” value falls from 0.667 to 0.108.

First: CSc1ccc2c(c1)C(N1CCN(C)CC1)Cc1ccccc1S2 (stereo not given) [Methiothepin maleate]
Second: Brc1c(NC2=NCCN2)ccc2nccnc12
The “LC3 puncta (log2)” value of the first is lower: -0.129 for the first, 0.713 for the second.
